Source: PubChem (National Center for Advancing Translational Sciences (NCATS))
HTT cytoprotect: protects HTT-Q103 PC12 cells, measured by ATP | PC12 HTT-Q103 induced, cytoprotection, ATP luminescence, 40 h | Potency, µM (top dose mostly 56.4 µM), inactives show cytoprotection (ATP increase), actives largely listed as activators | 230,000 tested, 0.14% active; note: potency is the fitted concentration of half-maximal effect; % of control where 0% means no effect; nearly all actives have a fitted effect of over 45% in size
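PC12 cells stably carrying ecdysone-inducible Htt exon 1 (Q103)–GFP were induced with 100 nM tebufenozide (final) alongside library compounds in a dose series. Cytoprotection was scored as retained ATP by ATPlite luminescence.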
HTT aggregate: inhibitors of mutant huntingtin aggregate formation in PC12 cells; Potency, µM (doses to about 46.1 µM), inactives show top-dose activity change, negative = inhibition, hits mostly inhibitors; 220,000 tested, 1.1% active; PC12 HttQ103-GFP aggregates, Acumen cytometry, 40 h; note: potency is the fitted concentration of half-maximal effect; % is set by controls: 0 for no effect and ±100 for the full control effect; nearly all actives have a fitted effect of over 60% in size
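Aggregates are detected as GFP objects 1–25 µm with signal 6 STDEV over background in lysates of induced PC12 cells. These carry Huntingtin exon 1 with 103 glutamines fused to GFP under an ecdysone promoter; compounds titrated.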
PNC inhibitor: inhibitors of perinucleolar compartment assembly. PC3M PTB-GFP, PNC prevalence imaging, 16 h; stronger effect = lower value. activity change (PNC), negative = inhibition, % at 10 µM. 140,000 tested, 3.1% active;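 active = readout at or below -70, meaning at least 70% loss of cells showing the perinucleolar compartment, a nuclear body marking cancer cells; inconclusive = readout between -30 and a set limit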;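 note: plate controls were DMSO wells for no effect and camptothecin positive control wells for full effect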
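Compounds are pinned in duplicate onto adhered PC3M cells stably expressing GFP-tagged PTB and incubated 16 h at 37 C. Cells are then fixed, nuclei stained with Hoechst, and PNC-positive cells counted.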
* marks the source's active call; other numbers are inactive results; u = inconclusive; x = not tested or not shown; [ ] = remark or other dose. The sample as a whole holds a higher share of hits than the screen did. Unless noted, calls come from the whole dose curve; as a rule, active = well fitted curve in the direction sought with a large enough effect; inconclusive = small, poorly fitted or top-dose-only effect, or another doubt; inactive = no such curve, though single readings can be large; an effect the other way counts as inactive or inconclusive.

SMILES	HTT cytoprotect	HTT aggregate	PNC inhibitor
Cc1cccn2c(/C=N/OCc3cccc(F)c3)c(-c3ccc(Cl)cc3)nc12	-11.3%	-5.4%	36.3
O=C(Nc1ccc2ncccc2c1)c1ccccc1Cl	13.1%[10 µM]	18.9%[9.22 µM]	x
COc1ccc(-c2nc3c4ccccc4ccn3c2CN2CCOCC2)cc1OC	-10.3%[10 µM]	-5.3%[9.22 µM]	x
O=C(Cc1ccc(Cl)cc1)c1c[nH]c(C(=O)NCc2cccnc2)c1	-17.2%[10 µM]	17.8µM*	x
CCOC(=O)c1cccc(Nc2nc(-c3cccnc3)nc3ccccc23)c1	-52.9%	u	5.0
COc1ccc(-n2c(-c3ccco3)n[nH]c2=S)cc1	-13.2%[10 µM]	5.4%	6.6
NC(=O)c1c(NC(=O)c2cnccn2)sc2c1CCCC2	21.9%[10 µM]	-4.4%	x
CC(C(=O)Oc1ccc2c(c1)OCO2)N1C(=O)c2ccccc2C1=O (configuration not stated)	-6.4%	-21.1%	23.3
Cc1ccc(-c2csc3ncnc(N4CCc5ccccc5C4)c23)cc1	-17.0%[10 µM]	u	-26.3
CC1(C)C2(C#N)C(N)=NC3(OCCO3)C12C#N (configuration not stated)	-6.8%	15.2%	34.7
COC(=O)CN(c1ccccc1C)S(C)(=O)=O	-1.6%	7.4%	-10.8
COc1ccc(-n2cnnc2SCC(=O)N2CCN(c3ccccc3)CC2)cc1	-15.2%	13.9%	u
Fc1ccc(N2CCN(c3nc(CN4CCOCC4)nc4scc(-c5ccccc5)c34)CC2)cc1	-50.3%	17.8µM*	x
CCCc1nc2ccc(NC(=O)c3ccco3)cc2c(=O)n1Cc1ccc(Cl)cc1	12.2%	-25.7%	31.7
CCOC(=O)c1c(N)nn(C(=O)CC)c1-c1ccccc1	12.8%	u	-100.0*
O=[N+]([O-])c1ccc(Oc2cccc(Br)c2)c2ccncc12	19.5%	-1.8%	5.8
CC(C)N(C(=O)CSc1nnc(CNc2ccc(F)cc2)o1)C(C)C	-5.1%[10 µM]	14.5%	-100.0*
CCc1nc2oc3cc(OC)ccc3c(=O)c2c(=O)n1Cc1ccccc1	12.0%	9.0%	22.4
COc1ccc(-c2nnn(CC(=O)NCc3ccccc3)n2)cc1OC	9.1%[10 µM]	-17.8%	-118.9*
CN(C)S(=O)(=O)c1cc(NC(=O)COC(=O)Cc2ccc(Cl)cc2Cl)ccc1Cl	x	31.0%	-14.3
CCOC(=O)[C@H](CCc1ccccc1)N[C@@H](C)C(=O)N1[C@H](C(=O)O)C[C@H]2CCC[C@@H]21	3.16µM*	4.5%	x
CCCn1c(NCc2cc(OC)ccc2OC)nc2ccccc21	-14.8%[0.074 µM]	20µM*	26.5
O=C1CCCc2nc(N3CCN(Cc4ccccc4)CC3)ncc21	-22.5%	11.2µM*	u
C/C=C/C(=O)NCCc1ccc(OC)c(OC)c1	-37.7%	-9.4%	x
CCOC(=O)c1ccc(-n2c(CN(CC)CC)nc3ccc([N+](=O)[O-])cc3c2=O)cc1	u	1.8%	x
SMILES	HTT cytoprotect	HTT aggregate	PNC inhibitor
Cc1cc(NS(=O)(=O)Cc2ccccc2)cc(C)c1OCC(=O)N1CCOCC1	-10.5%[0.074 µM]	-11.5%	-95.7*
COc1ccc(NC(=O)N2CC[C@@]3(CCCN(C(=O)c4ccncc4)C3)C2)cc1	2.24µM*	x	x
COc1ccccc1/C=C/C(=O)OCCN1CCOCC1	4.5%[10 µM]	22.2%	-87.2*
Cc1ccc(C(=O)NCC(C)(C)N2CCOCC2)s1	-3.3%	1.6%	3.6
COc1ccc(-c2nc(NC(C)=O)sc2-c2ccccc2)cc1	-11.5%[10 µM]	24.3%	x
COC(=O)CCC(=O)NS(=O)(=O)c1ccc(N=NN2CCOCC2)cc1	-4.7%[10 µM]	-9.1%[9.22 µM]	x
OC(Cn1nnc2ccccc21)Cn1c(C(F)(F)F)nc2ccccc21 (configuration not stated)	-7.9%	-1.8%	u
CC(C)C1C(C#N)=C(N)Oc2n[nH]c(C(C)(C)C)c21 (configuration not stated)	-0.1%	11.8%	u
CC1(C)Cc2ccccc2-c2nnc(SCc3ccccc3)n21	40.1%[10 µM]	u	-7.4
COc1ccc(C)cc1NC(=O)CN(c1ccc(F)cc1)S(C)(=O)=O	-5.8%	11.3%	-94.1*
N/C(=N\OC(=O)CN1C(=O)c2ccccc2C1=O)c1ccc(Br)cc1	-23.6%	0.1%[9.22 µM]	x
Cc1cccc(NC(=O)c2cc(NC(=O)c3ccco3)ccc2Cl)n1	-7.1%[10 µM]	-11.4%	-110.0*
COc1cccc(-c2cc(C(=O)N3CCN(C(c4ccccc4)c4ccccc4)CC3)no2)c1	-60.9%	-20.3%	u
